Measurements published in PubChem BioAssay AID624405 (Broad Institute, 2012).
The campaign covered roughly 1,900 compounds. About 250 (13%) were called active. Roughly 4% stayed inconclusive and do not appear here.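 Rule for the calls: active = fitted curve reaches 40% rescue activity at or below the top valid dose, in every test run; inconclusive = test runs disagree, some active and some inactive; inactive = every run misses the threshold or moves the wrong way.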 The list is a sample of the results. Where a call stands in place of a potency, no number is given. Potency and affinity values are given separately.

Experiment: rescue of simvastatin-induced ATP loss – cell-based, C2C12 myotubes, ATP luminescence, cherry pick, dose response (AID 624405);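 note: myotubes are challenged with simvastatin at 10 µM to lower ATP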
Details: 48 h, scaled: DMSO wells 0, geranylgeraniol wells 100; series mostly up to 19.5 µM

SMILES | outcome
Cc1noc(C)c1NC(=O)Nc1cccc2c1O[C@H](CN(C)Cc1ccc(-c3ccccc3)cc1)[C@@H](C)CN([C@@H](C)CO)C2=O | inactive
COc1ccc(NC(=O)Nc2cccc3c2O[C@@H](CN(C)Cc2ccc(Oc4ccccc4)cc2)[C@@H](C)CN([C@@H](C)CO)C3=O)cc1 | inactive
Cc1noc(C)c1NC(=O)Nc1cccc2c1O[C@@H](CN(C)Cc1ccc(-c3ccccc3)cc1)[C@H](C)CN([C@@H](C)CO)C2=O | inactive
COc1ccc(NC(=O)Nc2cccc3c2O[C@@H](CN(C)Cc2ccc(Oc4ccccc4)cc2)[C@@H](C)CN([C@H](C)CO)C3=O)cc1 | inactive
C[C@@H]1CN([C@@H](C)CO)C(=O)c2cc(C#CC3CCCCC3)cnc2O[C@@H]1CN(C)C(=O)C1CCCCC1 | inactive
CSc1nncn1/N=C/c1ccc2c(c1)OCO2 | inactive
COc1cccc(-c2cnc3c(c2)C(=O)N([C@H](C)CO)C[C@H](C)[C@H](CN(C)C(=O)Nc2cccc4ccccc24)O3)c1 | inactive
COc1cc(C(=O)Oc2cccc(C)c2)cc(OC)c1OC | inactive
Cc1ccc(S(=O)(=O)N2CCCSCC2)cc1 | inactive
COc1cc(S(=O)(=O)N2CCN(C(=O)c3ccccc3F)CC2)c(OC)cc1NC(C)=O | inactive
O=C(c1cccs1)N1CCN(C2CCN(Cc3ccccc3)CC2)CC1 | inactive
COc1ccc(CN2CCN(C(=O)c3cccs3)CC2)cc1Br | inactive
Cc1noc(N)c1C(=O)Nc1ccc(F)c(Cl)c1 | inactive
Cc1nnc(Sc2nc3c(c(=O)n(C)c(=O)n3C)n2Cc2ccccc2Cl)s1 | inactive
O=C1CCCC2=C1C(c1cccs1)Nc1ccc3ncccc3c12 (stereo unspecified) | inactive
CCCSc1nnc(CN2CCOCC2)n1C | inactive
CCCNC(=O)C(=O)c1cccn1-c1ccsc1C(=O)OC | inactive
CCOC(=O)c1ccc(NC(=O)N2CCCCC2)cc1 | inactive
C[C@H](CO)N1C[C@H](C)[C@H](CN(C)C(=O)Nc2ccc3c(c2)OCO3)OCCCC[C@H](C)Oc2ccc(NS(=O)(=O)c3ccc(F)cc3)cc2C1=O | inactive
Cc1ccc(CN2CCC(C(=O)NCCC(C)C)CC2)o1 | inactive
Cc1ccc(S(=O)(=O)N(C)C[C@H]2Oc3c(NC(=O)Nc4ccccc4)cccc3C(=O)N([C@@H](C)CO)C[C@@H]2C)cc1 | inactive
COc1ccc(S(=O)(=O)Nc2cccc3c2O[C@H](CN(C)C(=O)Nc2ccc(F)cc2)[C@@H](C)CN([C@H](C)CO)C3=O)cc1 | inactive
Cc1ccc(S(=O)(=O)N(C)C[C@@H]2Oc3c(NC(=O)Nc4ccccc4)cccc3C(=O)N([C@@H](C)CO)C[C@H]2C)cc1 | inactive
COc1ccc(S(=O)(=O)Nc2cccc3c2O[C@@H](CN(C)C(=O)Nc2ccc(F)cc2)[C@@H](C)CN([C@@H](C)CO)C3=O)cc1 | inactive
COc1ccc(S(=O)(=O)Nc2cccc3c2O[C@@H](CN(C)C(=O)Nc2ccc(F)cc2)[C@@H](C)CN([C@H](C)CO)C3=O)cc1 | inactive
Cc1ccc(S(=O)(=O)N(C)C[C@H]2Oc3c(NC(=O)Nc4ccccc4)cccc3C(=O)N([C@H](C)CO)C[C@@H]2C)cc1 | inactive
